Data reported in PubChem BioAssay (NCATS).
Records with an inconclusive call do not appear. Calls of active or inactive are those of the source. Calls follow the shape of the dose curve; as a rule, active = well fitted inhibition curve with a large enough effect; inconclusive = small, poorly fitted or top-dose-only effect; inactive = no such curve, though single readings can be large or run the other way.

Test system: Zika virus NS2B-NS3 protease (unlinked complex)
Test: Primary screen GU Rhodamine qHTS for Zika virus inhibitors: Unlinked NS2B-NS3 protease assay (AID 1347159); also: nearly all actives have a fitted effect of over 60% in size
Conditions: Recombinant ZIKV NS2B-NS3 protease, Rhodamine110 substrate fluorescence; series mostly up to 107 µM; activity change, negative = inhibition: at the top concentration
Summary of the method: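 Percent inhibition came from the 15-min rise in Rhodamine110 fluorescence (1.5 microM substrate, ~15% conversion), normalized to no-inhibitor and no-enzyme wells and Hill-fitted. Unlinked protease, 25 nM, pH 8.0 Tris buffer; compounds up to 114 microM, 15-min preincubation.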
% is scaled to controls: 0 for no effect and ±100 for the full control effect; potency is read from the fitted curve at half-maximal effect.

Row | SMILES | activity change, negative = inhibition | Potency
1 | Oc1ccc(Nc2nc(-c3ccc(Cl)cc3)cs2)cc1 | -14.3% (inactive) | –
2 | Nc1ncnc2c1ncn2[C@@H]1O[C@H](CO)C[C@H]1O | -29.5% (inactive) | –
3 | Cc1cc2nc(NCCCO)n(CC(=O)c3cc(C(C)(C)C)c(O)c(C(C)(C)C)c3)c2cc1C | 0% (inactive) | –
4 | CC[C@H](CO)Nc1nc(Nc2cccc(-c3ccccn3)c2)c2ncn(C(C)C)c2n1 | 70.5% (inactive) | –
5 | Cc1ccccc1C(=O)Nc1ccc(C(=O)N2CCC[C@@H](O)c3cc(Cl)ccc32)c(C)c1 | 25.3% (inactive) | –
6 | CCOC(=O)c1cccc(CNc2ccc(N(C)C(=O)Nc3ccccc3)cc2)c1 | 8.9% (inactive) | –
7 | CC1CCN(C(c2ccc(F)cc2)c2ccc(C(C)C(=O)O)cc2-c2ccc(C(F)(F)F)cc2)CC1 (stereo unspecified) | – | 1.58 µM (active)
8 | O=C(NC(NC(=S)Nc1ccc(F)c([N+](=O)[O-])c1)C(Cl)(Cl)Cl)C(c1ccccc1)c1ccccc1 (stereo unspecified) | -25.6% [at 32.5 µM] (inactive) | –
9 | COCCOCCOc1ccc(C2=N[C@@](C)(C(=O)O)CS2)c(O)c1 | 0% (inactive) | –
10 | C=C(C)C(=O)O[C@H]1[C@H]2C(=C)C(=O)O[C@@H]2C[C@@H](C)/C=C\C(=O)[C@](C)(O)[C@@H]1OC(C)=O | -5.77% [at 57.1 µM] (inactive) | –
11 | CC(=O)C1=C(O)C2c3c[nH]c4cccc(c34)CC2C(C)(C)N(C)C1=O (stereo unspecified) | -16.7% (inactive) | –
12 | CC(C)N(CCCNC(=O)Nc1ccc(C(C)(C)C)cc1)C[C@H]1O[C@@H](n2cc(Br)c3c(N)ncnc32)[C@H](O)[C@@H]1O | 102% (inactive) | –
13 | O=[N+]([O-])c1ccc(-[n+]2nc(-c3ccccc3)nn2-c2ccc(I)cc2)cc1 | 7.68% (inactive) | –
14 | CC(=O)N[C@@H](CC(=O)O)C(=O)N[C@@H](CCC(=O)O)C(=O)N[C@H](C(=O)N[C@@H](CC(=O)O)C(=O)Nc1ccc2c(C)cc(=O)oc2c1)C(C)C | 0% (inactive) | –
15 | Cn1cc(-c2cnc3ccc4ccc(CS(=O)(=O)NCc5ccccn5)cc4c(=O)c3c2)cn1 | 34.2% (inactive) | –
16 | C=C1[C@@H](C2=CC(=O)OC2)CC[C@@]2(O)[C@@H]1CC1[C@H]2CC[C@@H]2C[C@@H](O[C@H]3O[C@@H](C)[C@@H](O[C@@H]4O[C@H](CO[C@@H]5O[C@H](CO)[C@@H](O)[C@H](O)[C@H]5O)[C@@H](O)[C@H](O)[C@H]4O)[C@H](OC)[C@H]3O)CC[C@]12C (stereo partly specified) | -6.08% [at 32.5 µM] (inactive) | –
17 | CCS(=O)(=O)N(Cc1cccnc1)c1cccc(-c2ccc(C#N)cc2)c1 | 19.6% (inactive) | –
18 | CC(C)CCC[C@@H](C)[C@H]1CC[C@H]2[C@@H]3CC=C4C[C@@H](OC(=O)NCCN(C)C)CC[C@]4(C)[C@H]3CC[C@]12C | 442% (inactive) | –
19 | CNCc1ccc(C)c(NC(=O)c2ccc(Nc3nc(-c4ccccc4)c4ccccc4n3)cc2)c1 | 6.12% (inactive) | –
20 | CC1CCC(n2c3cnccc3c3cnc(Nc4ccc5c(n4)CCN(C(=O)CO)C5)nc32)CC1 (stereo unspecified) | 2.52% (inactive) | –
21 | C=CC(=O)Nc1cc(Nc2nccc(-c3cn(C)c4ccccc34)n2)c(OC)cc1N(C)CCN(C)C | 260% (inactive) | –
